This is an account of results in paper PMC9911399, “Two distinct binding modes provide the RNA-binding protein RbFox with extraordinary sequence specificity”.

The labels stand for the following.
T1: RBFOX1 RRM (Homo sapiens, UniProt Q9NWB1 109-208)
T1 sequence: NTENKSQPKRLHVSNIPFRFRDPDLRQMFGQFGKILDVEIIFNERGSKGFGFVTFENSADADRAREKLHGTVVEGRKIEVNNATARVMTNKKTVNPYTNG

B1: GAACGUU (DNA:RNA)
RNA: GGGAGACCGGAAUUCAGAUUGUCCGAACGUUUUAAAUCCCGUCGUAGCCACCA
DNA 1: CAATCTGAATTCCGGTCTCCC
DNA 2: TGGTGGCTACGACGGGATT
B2: CGGCGCA (DNA:RNA)
RNA: B1 RNA with G25C, A26G, A27G, U30C, U31A
DNA 1: CAATCTGAATTCCGGTCTCCC
DNA 2: TGGTGGCTACGACGGGATT
B3: CCGCUCA (DNA:RNA)
RNA: B1 RNA with G25C, A26C, A27G, G29U, U30C, U31A
DNA 1: CAATCTGAATTCCGGTCTCCC
DNA 2: TGGTGGCTACGACGGGATT
B4: UUAGAAU (DNA:RNA)
RNA: B1 RNA with G25U, A26U, C28G, G29A, U30A
DNA 1: CAATCTGAATTCCGGTCTCCC
DNA 2: TGGTGGCTACGACGGGATT
B5: GUAUACC (DNA:RNA)
RNA: B1 RNA with A26U, C28U, G29A, U30C, U31C
DNA 1: CAATCTGAATTCCGGTCTCCC
DNA 2: TGGTGGCTACGACGGGATT
B6: UUGGCUG (DNA:RNA)
RNA: B1 RNA with G25U, A26U, A27G, C28G, G29C, U31G
DNA 1: CAATCTGAATTCCGGTCTCCC
DNA 2: TGGTGGCTACGACGGGATT
B7: CCCUGGC (DNA:RNA)
RNA: B1 RNA with G25C, A26C, A27C, C28U, U30G, U31C
DNA 1: CAATCTGAATTCCGGTCTCCC
DNA 2: TGGTGGCTACGACGGGATT
B8: CUGUGGC (DNA:RNA)
RNA: B1 RNA with G25C, A26U, A27G, C28U, U30G, U31C
DNA 1: CAATCTGAATTCCGGTCTCCC
DNA 2: TGGTGGCTACGACGGGATT
B9: UGGCUGU (DNA:RNA)
RNA: B1 RNA with G25U, A26G, A27G, G29U, U30G
DNA 1: CAATCTGAATTCCGGTCTCCC
DNA 2: TGGTGGCTACGACGGGATT
B10: CUGGCUC (DNA:RNA)
RNA: B1 RNA with G25C, A26U, A27G, C28G, G29C, U31C
DNA 1: CAATCTGAATTCCGGTCTCCC
DNA 2: TGGTGGCTACGACGGGATT
B11: GUGCUGU (DNA:RNA)
RNA: B1 RNA with A26U, A27G, G29U, U30G
DNA 1: CAATCTGAATTCCGGTCTCCC
DNA 2: TGGTGGCTACGACGGGATT
B12: UGGCUCU (DNA:RNA)
RNA: B1 RNA with G25U, A26G, A27G, G29U, U30C
DNA 1: CAATCTGAATTCCGGTCTCCC
DNA 2: TGGTGGCTACGACGGGATT
B13: CUGGCUG (DNA:RNA)
RNA: B1 RNA with G25C, A26U, A27G, C28G, G29C, U31G
DNA 1: CAATCTGAATTCCGGTCTCCC
DNA 2: TGGTGGCTACGACGGGATT
B14: GUGGCUG (DNA:RNA)
RNA: B1 RNA with A26U, A27G, C28G, G29C, U31G
DNA 1: CAATCTGAATTCCGGTCTCCC
DNA 2: TGGTGGCTACGACGGGATT
B15: UUGGCUC (DNA:RNA)
RNA: B1 RNA with G25U, A26U, A27G, C28G, G29C, U31C
DNA 1: CAATCTGAATTCCGGTCTCCC
DNA 2: TGGTGGCTACGACGGGATT
B16: UGGGCUC (DNA:RNA)
RNA: B1 RNA with G25U, A26G, A27G, C28G, G29C, U31C
DNA 1: CAATCTGAATTCCGGTCTCCC
DNA 2: TGGTGGCTACGACGGGATT
B17: CGGCUGU (DNA:RNA)
RNA: B1 RNA with G25C, A26G, A27G, G29U, U30G
DNA 1: CAATCTGAATTCCGGTCTCCC
DNA 2: TGGTGGCTACGACGGGATT
B18: CAUUUCG (DNA:RNA)
RNA: B1 RNA with G25C, A27U, C28U, G29U, U30C, U31G
DNA 1: CAATCTGAATTCCGGTCTCCC
DNA 2: TGGTGGCTACGACGGGATT
B19: UAUCCUA (DNA:RNA)
RNA: B1 RNA with G25U, A27U, G29C, U31A
DNA 1: CAATCTGAATTCCGGTCTCCC
DNA 2: TGGTGGCTACGACGGGATT
B20: GAGGAUC (DNA:RNA)
RNA: B1 RNA with A27G, C28G, G29A, U31C
DNA 1: CAATCTGAATTCCGGTCTCCC
DNA 2: TGGTGGCTACGACGGGATT

Numbering of substitutions follows the chain as printed; changes in the protein carry UniProt numbers. In all, about 16,000 sequences were measured (“ka relative to ugcaugu”: median about 0.0091, highest 2% from about 0.032 on). The sample holds the highest values, similar sequences and a random draw of the others, so the mix is not that of the screen.

For the experiment, the target named is T1, RBFOX1 RRM. The experiment is described as follows: EMSA; HiTS-Eq, 1 nM pool, 10 min; buffer printed only for the single-RNA assays: 10 mM Tris pH 7.5, 150 mM NaCl, 3.4 mM EDTA, 0.001% NP-40, 30 C. Particulars: tags: His6 N-terminal (pET28a); label: 5' 32P. In a few lines: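 A pool of RNA with 7 randomized nucleotides, 5′-radiolabelled and with DNA-annealed flanks, was equilibrated at 1 nM for 10 min in 50 µL with purified RbFox RRM, wild type or mutant, across increasing protein concentrations. Free RNA was separated by 8% native PAGE, excised, reverse-transcribed, barcoded by PCR and sequenced. Relative association constants were obtained from read-count changes of each RNA species versus the control reaction and normalised to the cognate motif.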
(Mobility shift assays separate free from complexed probe on a gel.)
B1: the binding signal is 0.0166 KA relative to UGCAUGU.
In the case of B2 it was 0.0121 KA relative to UGCAUGU.
As for B3, the binding signal was 0.00712 KA relative to UGCAUGU.
The same measure for B4: 0.00773 KA relative to UGCAUGU.
In the case of B5 it was 0.0043 KA relative to UGCAUGU.
For the molecule B6, the binding signal was 0.0406 KA relative to UGCAUGU.
The same measure for B7: 0.011 KA relative to UGCAUGU; for B8: 0.0106 KA relative to UGCAUGU; for B9: 0.0395 KA relative to UGCAUGU.
For the molecule B10, the binding signal is 0.0211 KA relative to UGCAUGU.
With B11, the binding signal was 0.021 KA relative to UGCAUGU.
In the case of B12 it was 0.0197 KA relative to UGCAUGU; in that of B13, 0.0348 KA relative to UGCAUGU.
Consider B14, for which the binding signal was 0.0289 KA relative to UGCAUGU.
Regarding B15, the binding signal was 0.0219 KA relative to UGCAUGU.
The same measure for B16: 0.0362 KA relative to UGCAUGU; for B17: 0.0179 KA relative to UGCAUGU; for B18: 0.00769 KA relative to UGCAUGU.
The same measure for B19: 0.00279 KA relative to UGCAUGU; for B20: 0.0149 KA relative to UGCAUGU.
